We go through eight molecules from PubChem BioAssay (NCATS).

The nature of assay [1]: P-glycoprotein substrates identified in KB-3-1 adenocarcinoma cell line, qHTS therapeutic library screen (AID 1346986). Also: nearly all actives have a fitted effect of over 60% in size. The essentials: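 In 1536-well format, 500 cells/well received pinned compound titrations and were incubated 72 h, 5% CO2. Viability was read by CellTiter-Glo; cytotoxic if AC50 < 10 uM and efficacy >50%.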
In general terms: In qHTS, concentration-response curves come from the screen itself.

Assay [2] can be described thus: P-glycoprotein substrates identified in KB-8-5-11 adenocarcinoma cell line, qHTS therapeutic library screen (AID 1346987). Also: nearly all actives have a fitted effect of over 65% in size. The essentials:
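Luminescence from CellTiter-Glo, read 5 min after addition, quantified survival of KB-8-5-11 (P-gp-overexpressing) cells exposed to compounds for 72 h. AC50 was derived from concentration-response curves.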

The nature of assay [3]: NS1 protein of Zika virus - qHTS assay to identify small molecule inhibitors in human HEK 293 cells (AID 1347053). Also: series mostly up to about 46 µM; nearly all actives have a fitted effect of over 55% in size. Put shortly:
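Read-out is a two-antibody TR-FRET for ZIKV NS1, normalized between uninfected cells and infected cells. Compound added 1 h before MR766 infection at MOI 0.5; human HEK 293 cells incubated 24 h, 37 C.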

Assay [4] can be described thus: qHTS of pediatric cancer cell lines to identify multiple opportunities for drug repurposing: Primary screen for TC32 cells (AID 1347089). Also: nearly all actives have a fitted effect of over 60% in size. Put shortly: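 Luminescent CellTiter-Glo read-out of metabolically active TC32 cells after 48 h compound exposure. Primary: MIPE 11-point, 0.78 nM–46 µM; NPC 8-point, 0.59 nM–46 µM. Confirmatory: 11-point dilutions.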
Assay [5] can be described thus: qHTS of pediatric cancer cell lines to identify multiple opportunities for drug repurposing: Primary screen for DAOY cells (AID 1347090). Also: nearly all actives have a fitted effect of over 55% in size. Also: potency is read from the fitted curve at half-maximal effect. Put shortly: (§1)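 Viability measured as metabolically active cells via CellTiter-Glo luminescence following 48 hours of compound exposure, 11-point dilutions in confirmatory testing. 500-1,000 cells/well plated 5 hours before dosing; controls were DMSO and 2.3 µM bortezomib.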

Assay [6] in a line: qHTS of pediatric cancer cell lines to identify multiple opportunities for drug repurposing: Primary screen for SJ-GBM2 cells (AID 1347091). Also: potency is read from the fitted curve at half-maximal effect. The essentials:
as §1

Assay [7] can be described thus: qHTS of pediatric cancer cell lines to identify multiple opportunities for drug repurposing: Primary screen for A673 cells (AID 1347092). Also: nearly all actives have a fitted effect of over 45% in size. Also: potency is read from the fitted curve at half-maximal effect. The essentials: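 A673 cells (500-1,000 cells/well in growth media) were pre-incubated 5 h at 37 degrees C, then exposed to compounds for 48 h. Viability was read as CellTiter-Glo luminescence; concentration-response curves came directly from the primary screen.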

Assay [8] can be described thus: qHTS of pediatric cancer cell lines to identify multiple opportunities for drug repurposing: Primary screen for BT-37 cells (AID 1347094). Also: potency is read from the fitted curve at half-maximal effect. The essentials: (§2)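 Phenotypic viability qHTS, 48 h compound exposure, CellTiter-Glo luminescence read-out; multi-concentration dosing so that potency and efficacy derive directly from the primary screen's curves.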
Assay [9] in a line: qHTS of pediatric cancer cell lines to identify multiple opportunities for drug repurposing: Primary screen for NB-EBc1 cells (AID 1347095). Also: potency is read from the fitted curve at half-maximal effect. The essentials:
as §2

A short description of assay [10]: qHTS of pediatric cancer cell lines to identify multiple opportunities for drug repurposing: Primary screen for U-2 OS cells (AID 1347096). Also: nearly all actives have a fitted effect of over 50% in size. The essentials: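 Viability after 48 h compound treatment at 37C, 500-1,000 cells/well, read as ATP luminescence with CellTiter-Glo. Primary screens used 11-point (MIPE, 0.78 nM-46 µM) or 8-point (NPC, 0.59 nM-46 µM) final concentrations; follow-up screens used 11-point dilutions.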

The nature of assay [11]: qHTS of pediatric cancer cell lines to identify multiple opportunities for drug repurposing: Primary screen for Saos-2 cells (AID 1347097). Also: nearly all actives have a fitted effect of over 40% in size. Also: potency is read from the fitted curve at half-maximal effect. The essentials: as §2
Assay [12] can be described thus: qHTS of pediatric cancer cell lines to identify multiple opportunities for drug repurposing: Primary screen for SK-N-MC cells (AID 1347093). Also: potency is read from the fitted curve at half-maximal effect. Put shortly:
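Metabolically active cells were quantified by ATP-dependent luminescence (CellTiter-Glo, 15 min at room temperature) following 48 h treatment. Cells had been plated at 500-1,000 per well and settled for 5 h beforehand.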

Assay [13] is described as follows: qHTS of pediatric cancer cell lines to identify multiple opportunities for drug repurposing: Primary screen for NB1643 cells (AID 1347099). Also: nearly all actives have a fitted effect of over 50% in size. Also: potency is read from the fitted curve at half-maximal effect. Put shortly: as §2
A short description of assay [14]: qHTS of pediatric cancer cell lines to identify multiple opportunities for drug repurposing: Primary screen for SK-N-SH cells (AID 1347098).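 Also: DMSO served as neutral control and bortezomib at 2.3 µM as positive control; nearly all actives have a fitted effect of over 65% in size.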 Put shortly:
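Cells (500-1,000/well) rested 5 h, then received compounds for 48 h; metabolically active cells were measured by CellTiter-Glo luminescence. Final concentrations spanned up to 46 µM (MIPE, 11-point) or 0.59 nM-46 µM (NPC, 8-point) in primary screens, 11-point in follow-ups.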

A short description of assay [15]: Natriuretic polypeptide receptor (hNpr1) antagonism - Pilot counterscreen GloSensor control cell line (AID 1347045; calls by dose curve; also: series mostly up to about 38 µM). The essentials: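 Cells were first seeded and incubated overnight at 37C, then loaded with 2% GloSensor substrate for 2 h. Compounds were added for 30 min at room temperature, followed by a baseline read, 50 uM SNP and a final read after 20 min.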

Assay [16] addresses Atrial natriuretic peptide receptor 2 (Homo sapiens) (UniProt P20594). Kind of assay: Natriuretic polypeptide receptor (hNpr2) antagonism - Pilot subtype selectivity assay (AID 1347050; calls by dose curve). The essentials: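 Luminescence from a genetically encoded cGMP luciferase biosensor in hNpr2-expressing HEK293 cells is read before and 20 min after adding 1 nM hNppC. Test compounds, in interplate 1:5 titrations, are added 30-50 min ahead of the agonist.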

Assay [17] concerns the target T1, Tyrosine-protein phosphatase non-receptor type substrate 1 (Homo sapiens) + Leukocyte surface antigen CD47 (Homo sapiens) (UniProt P78324+Q08722). Kind of assay: CD47-SIRPalpha protein protein interaction - LANCE assay qHTS validation (AID 1347057; active = well fitted curve in the direction sought with a large enough effect in the signal ratio, with a control signal flat, not every such curve was filed as active; the % refers to the signal ratio; also: series mostly up to about 38 µM). The essentials: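 Inhibition of soluble CD47/SIRPalpha ectodomain association by titrated compounds, measured as 665/615 nm time-resolved FRET ratio after sequential 30 min room-temperature incubations.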
Background: In TR-FRET formats the signal depends on donor and acceptor labels being close together.

The target of assay [18] is T1, Tyrosine-protein phosphatase non-receptor type substrate 1 (Homo sapiens) + Leukocyte surface antigen CD47 (Homo sapiens). Kind of assay: CD47-SIRPalpha protein protein interaction - HTRF assay qHTS validation (AID 1347058; active = well fitted curve in the direction sought with a large enough effect in the signal ratio, not every such curve was filed as active; the % refers to the signal ratio; also: series mostly up to about 38 µM). The essentials: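 Soluble extracellular domains (6His-CD47, Avi-tag-biotinylated SIRPalpha) in PBS pH 7.4 with 0.05% IGEPAL CA-630. Compounds were preincubated 30 min at RT with CD47 and anti-His-Eu, then SIRPalpha and SAV-XL665 were added. TR-FRET 665/615 ratio.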

The target is the same in assay [19]. Kind of assay: CD47-SIRPalpha protein protein interaction - Alpha assay qHTS validation (AID 1347059).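 Also: bead proximity luminescence from CD47 binding SIRPalpha after compound preincubation with SIRPalpha.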 Put shortly:
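SIRPalpha-biotin 25 nM + cpd, 30 min RT, dark; add CD47-His 12.5 nM, 30 min; add Ni-NTA/SAV beads 10 ug/mL, 30 min; AlphaScreen. Buffer PBS pH 7.4 + 0.05% IGEPAL CA-630. Non-biotinylated SIRPalpha as control inhibitor.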

Assay [20] deals with Parathyroid hormone/parathyroid hormone-related peptide receptor (Homo sapiens) (UniProt Q03431). Kind of assay: qHTS for PTHR1 Agonists: Optimization Screen against the NCGC LOPAC library (AID 1347079).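 Also: GloSensor cAMP luminescence in HEK-293 GP2 cells expressing human PTHR1 with IBMX.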 Put shortly: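 HEK-293 GP2 cells, PTHR1 + GloSensor cAMP; 3000 cells/well, o/n. Luciferin + IBMX 0.5mM each (stock), 1 hr 37C. Cpd titration, 1 hr 37C. Lum after 15 min RT. Ctrl M-PTH(1-15) top 10uM.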

Records with an inconclusive call do not appear. Calls of active or inactive are those of the source. Unless noted, calls follow the shape of the dose curve; as a rule, active = well fitted curve in the direction sought with a large enough effect; inconclusive = small, poorly fitted or top-dose-only effect, or another doubt; inactive = no such curve, though single readings can be large; an effect the other way counts as inactive or inconclusive.

T1 sequence (P78324 whole entry, looked up, the tested form may be a part): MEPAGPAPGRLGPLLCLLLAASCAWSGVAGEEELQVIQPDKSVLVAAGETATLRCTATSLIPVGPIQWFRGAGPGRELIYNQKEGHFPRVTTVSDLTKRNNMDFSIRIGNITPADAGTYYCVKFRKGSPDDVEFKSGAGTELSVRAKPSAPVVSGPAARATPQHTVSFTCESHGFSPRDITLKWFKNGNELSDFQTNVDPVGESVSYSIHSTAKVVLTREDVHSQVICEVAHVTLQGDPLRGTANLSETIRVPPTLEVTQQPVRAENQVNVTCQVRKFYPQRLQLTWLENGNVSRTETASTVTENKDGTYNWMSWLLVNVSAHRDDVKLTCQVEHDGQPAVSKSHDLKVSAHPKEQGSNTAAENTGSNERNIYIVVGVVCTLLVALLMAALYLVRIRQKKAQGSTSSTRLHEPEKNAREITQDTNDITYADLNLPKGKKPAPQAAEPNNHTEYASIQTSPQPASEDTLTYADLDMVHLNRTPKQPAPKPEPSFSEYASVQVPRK
T1 sequence (Q08722 whole entry, looked up, the tested form may be a part): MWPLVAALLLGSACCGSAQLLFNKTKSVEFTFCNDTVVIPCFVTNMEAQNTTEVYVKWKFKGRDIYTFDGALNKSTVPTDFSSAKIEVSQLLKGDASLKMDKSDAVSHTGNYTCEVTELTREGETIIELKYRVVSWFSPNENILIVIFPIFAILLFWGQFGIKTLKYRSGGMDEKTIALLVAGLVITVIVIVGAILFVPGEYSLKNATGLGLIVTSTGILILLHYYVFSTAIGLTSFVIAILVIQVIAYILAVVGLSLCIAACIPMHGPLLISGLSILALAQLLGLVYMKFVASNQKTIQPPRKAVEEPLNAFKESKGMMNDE
Parathyroid hormone/parathyroid hormone-related peptide receptor (Homo sapiens), sequence (Q03431 whole entry, looked up): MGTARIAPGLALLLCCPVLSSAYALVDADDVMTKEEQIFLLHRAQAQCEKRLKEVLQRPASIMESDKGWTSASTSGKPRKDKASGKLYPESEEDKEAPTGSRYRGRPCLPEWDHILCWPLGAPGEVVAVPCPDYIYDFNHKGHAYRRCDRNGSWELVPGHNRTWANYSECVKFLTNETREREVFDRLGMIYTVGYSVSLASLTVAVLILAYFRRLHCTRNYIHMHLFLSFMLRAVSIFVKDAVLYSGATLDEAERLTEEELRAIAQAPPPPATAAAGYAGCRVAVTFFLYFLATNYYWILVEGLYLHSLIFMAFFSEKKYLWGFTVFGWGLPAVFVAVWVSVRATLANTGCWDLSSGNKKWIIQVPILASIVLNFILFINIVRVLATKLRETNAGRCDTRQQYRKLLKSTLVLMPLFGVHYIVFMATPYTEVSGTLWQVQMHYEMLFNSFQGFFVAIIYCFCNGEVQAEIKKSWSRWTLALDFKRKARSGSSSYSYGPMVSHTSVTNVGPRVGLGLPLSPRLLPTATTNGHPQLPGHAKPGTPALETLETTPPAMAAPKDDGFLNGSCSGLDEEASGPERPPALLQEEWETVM
Atrial natriuretic peptide receptor 2 (Homo sapiens), sequence (P20594 whole entry, looked up): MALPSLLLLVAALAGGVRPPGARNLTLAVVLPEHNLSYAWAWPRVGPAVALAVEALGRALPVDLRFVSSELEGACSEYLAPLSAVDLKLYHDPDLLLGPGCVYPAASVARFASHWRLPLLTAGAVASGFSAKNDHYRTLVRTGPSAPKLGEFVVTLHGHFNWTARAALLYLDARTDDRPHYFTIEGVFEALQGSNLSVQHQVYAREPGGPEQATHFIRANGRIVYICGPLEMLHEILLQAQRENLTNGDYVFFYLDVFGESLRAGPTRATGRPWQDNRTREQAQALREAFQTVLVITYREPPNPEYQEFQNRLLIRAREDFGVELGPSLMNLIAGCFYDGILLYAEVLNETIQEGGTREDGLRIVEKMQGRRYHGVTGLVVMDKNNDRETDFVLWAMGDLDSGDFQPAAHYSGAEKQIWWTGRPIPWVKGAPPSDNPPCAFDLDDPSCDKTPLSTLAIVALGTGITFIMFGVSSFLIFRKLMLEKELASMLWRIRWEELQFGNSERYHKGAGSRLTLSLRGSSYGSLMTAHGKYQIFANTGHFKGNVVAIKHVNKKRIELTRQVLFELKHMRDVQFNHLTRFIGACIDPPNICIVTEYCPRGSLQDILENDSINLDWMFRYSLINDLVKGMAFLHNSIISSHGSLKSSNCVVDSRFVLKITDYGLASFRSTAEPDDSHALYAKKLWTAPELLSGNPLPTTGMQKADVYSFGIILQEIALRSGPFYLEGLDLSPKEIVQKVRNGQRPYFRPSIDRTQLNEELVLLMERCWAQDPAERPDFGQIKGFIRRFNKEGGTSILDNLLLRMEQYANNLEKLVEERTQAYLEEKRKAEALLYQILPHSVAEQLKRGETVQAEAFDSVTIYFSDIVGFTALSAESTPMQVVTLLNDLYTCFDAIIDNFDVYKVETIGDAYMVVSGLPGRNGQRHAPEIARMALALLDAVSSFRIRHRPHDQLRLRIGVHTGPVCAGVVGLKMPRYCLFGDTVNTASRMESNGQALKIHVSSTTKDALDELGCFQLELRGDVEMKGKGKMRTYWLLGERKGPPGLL

`Nc1ncnc2ccccc12`: the Potency entry in assay [1], in assay [2], in assay [3], in [4], in assay [6] and in assay [8] was “inactive” throughout. Besides, the Potency entry in [9], in [10] and in assay [11] was “inactive” throughout. In addition, the values for the Potency in assay [5] and in assay [7] were 18.7 µM (active) and 23.5 µM (active), respectively.

With `O=c1ccn([C@@H]2O[C@H](CO)[C@H](O)[C@H]2O)c(=O)[nH]1`, the Potency entry in assay [1], in assay [2], in assay [3], in [4], in assay [5] and in assay [6] was “inactive” in each case. For the same molecule, the Potency result in assay [7], in assay [12], in [8], in assay [9], in assay [10] and in assay [11] was “inactive” throughout.

As for `Cc1cnc(C(=O)O)c[n+]1[O-]`, the Potency result in assay [1], in assay [2], in [4], in [5], in [6] and in assay [7] was “inactive” in each case. Further, the Potency entry in [12], in assay [8], in assay [9], in assay [10], in assay [11] and in assay [13] was “inactive” each time.

Turning to `CC1(C)Cc2c(sc(NC(=S)NC(=O)c3ccccc3)c2C(=O)O)CO1`, the Potency entry in assay [1], in assay [2], in assay [3], in assay [4], in assay [6] and in assay [8] was “inactive” each time. Besides, the Potency result in [9], in assay [10] and in assay [11] was “inactive” throughout. Further, the Potency in assay [7] was 23.5 µM (active); in assay [12] it was 1.66 µM (active); in [13] it was 5.26 µM (active).

As to `Nc1nc(F)nc2c1ncn2[C@@H]1O[C@H](COP(=O)(O)O)[C@@H](O)[C@H]1O`, the Potency result in [1], in assay [2] and in assay [3] was “inactive” throughout. The Potency was 4.69 µM (active) in [5]; 0.662 µM (active) in assay [6]; 14.8 µM (active) in assay [7]; 0.264 µM (active) in assay [12]; 15.3 µM (active) in [8]; 0.935 µM (active) in assay [9]. For the same molecule, the figures for the Potency in assay [11] and in assay [13] were 0.743 µM (active) and 16.6 µM (active), respectively.

Take `Nc1ncnc2c1ncn2[C@@H]1O[C@@H](CO)[C@H](O)[C@H]1O`: the Potency result in [1], in [2], in [3], in assay [4], in assay [5] and in [6] was “inactive” in each case. For the same molecule, the Potency entry in [12], in assay [8], in [9], in assay [10], in assay [14] and in assay [13] was “inactive” in each case.

With `COc1ccccc1N1CCN(CCCNc2cc(=O)n(C)c(=O)n2C)CC1`, the Potency result in [2], in [15], in [3], in [4], in [5] and in assay [6] was “inactive” throughout. For the same molecule, the Potency entry in assay [7], in [8], in assay [9], in [10], in assay [11] and in [14] was “inactive” each time. Also, the Potency entry in assay [13] is “inactive”. In addition, the result in [16], in [17], in assay [18], in assay [19] and in assay [20] was inactive.

For the molecule `C[C@H](NC(=O)C(=O)Nc1ccccc1C(C)(C)C)C(=O)N[C@@H](CC(=O)O)C(=O)COc1c(F)c(F)cc(F)c1F`, the Potency entry in assay [1], in assay [2], in [4], in [6], in assay [8] and in assay [9] was “inactive” each time. Moreover, the Potency result in [14] is “inactive”. For the same molecule, the Potency in assay [12] was 5.9 µM (active); in assay [11], 18.7 µM (active); in assay [13] it was 9.35 µM (active).
